Test [1] can be described thus: reducers of endogenous Her2 protein level, primary screen, SKBR3 breast tumor cells, AlphaScreen, ATP viability (AID 461;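 active means Her2 level under about 52% in both replicate screens, with viability over 70% of control, limit read from the data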;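 on Her2 level: lower value means less Her2 protein in the cells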;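 on viability: percent of carrier control wells set as 100% viability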). Conditions: 18-24 h, measured here: SKBR3 viability, ATP luminescence, at 10 µM.
In test [2] the target is Receptor tyrosine-protein kinase erbB-2 (Homo sapiens) (UniProt P04626). The description is as above. Conditions: 18-24 h, at 10 µM, stronger effect = lower value.
Chain of Receptor tyrosine-protein kinase erbB-2 (Homo sapiens) (P04626 whole entry, looked up): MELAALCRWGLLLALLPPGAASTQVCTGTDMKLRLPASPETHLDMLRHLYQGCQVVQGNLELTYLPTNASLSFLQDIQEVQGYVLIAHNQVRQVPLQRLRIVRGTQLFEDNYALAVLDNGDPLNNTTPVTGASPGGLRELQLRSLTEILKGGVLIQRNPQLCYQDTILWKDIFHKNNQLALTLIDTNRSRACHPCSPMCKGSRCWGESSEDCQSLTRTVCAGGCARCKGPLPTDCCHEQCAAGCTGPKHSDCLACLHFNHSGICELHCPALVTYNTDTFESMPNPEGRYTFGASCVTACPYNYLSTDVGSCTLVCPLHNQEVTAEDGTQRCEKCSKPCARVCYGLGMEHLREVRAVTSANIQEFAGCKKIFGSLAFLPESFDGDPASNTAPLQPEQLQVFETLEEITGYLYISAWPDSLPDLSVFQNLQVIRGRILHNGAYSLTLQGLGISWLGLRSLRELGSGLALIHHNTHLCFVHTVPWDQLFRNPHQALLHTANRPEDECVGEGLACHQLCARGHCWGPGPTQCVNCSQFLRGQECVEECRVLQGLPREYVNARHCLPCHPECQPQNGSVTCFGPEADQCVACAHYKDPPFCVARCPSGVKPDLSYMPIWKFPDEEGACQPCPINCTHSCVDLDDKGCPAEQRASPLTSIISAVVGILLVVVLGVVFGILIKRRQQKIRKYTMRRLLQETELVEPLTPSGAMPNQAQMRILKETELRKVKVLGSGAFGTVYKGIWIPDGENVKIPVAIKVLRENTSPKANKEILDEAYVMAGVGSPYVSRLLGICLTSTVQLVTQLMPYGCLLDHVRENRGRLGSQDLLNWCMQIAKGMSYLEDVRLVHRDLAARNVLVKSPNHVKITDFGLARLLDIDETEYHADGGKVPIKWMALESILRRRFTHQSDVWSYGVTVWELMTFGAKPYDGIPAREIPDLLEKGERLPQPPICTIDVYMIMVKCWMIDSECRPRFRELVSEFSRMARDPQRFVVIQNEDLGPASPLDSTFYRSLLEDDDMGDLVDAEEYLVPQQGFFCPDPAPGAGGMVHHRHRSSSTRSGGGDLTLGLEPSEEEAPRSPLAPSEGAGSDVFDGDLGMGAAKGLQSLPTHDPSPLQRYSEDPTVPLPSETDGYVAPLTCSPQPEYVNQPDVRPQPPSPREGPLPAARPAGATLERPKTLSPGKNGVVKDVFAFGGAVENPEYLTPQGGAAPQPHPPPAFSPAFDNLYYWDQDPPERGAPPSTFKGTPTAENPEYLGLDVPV
A short description of test [3]: SK-BR-3 cell growth inhibitors, pilot screen, 24 h, human (AID 572;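 active means viability at or below 10% of carrier control in both of two separate runs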;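 further: compound exposure lasted between 18 and 24 h rather than exactly 24 h; 100% = carrier-treated control wells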). The following applies: SK-BR-3 viability, CellTiter-Glo luminescence, at 10 µM, stronger effect = lower value.
The nature of test [4]: HUVEC growth inhibition – cell-based, human, primary screen (AID 575;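 active means viability at or below 30% in both replicate assays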;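 further: 100% = median of untreated cell wells with 0.1% DMSO on each plate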). The following applies: HUVEC proliferation, CellTiter-Glo luminescence, 72 h; at 10 µM; stronger effect = lower value.
Test [5] can be described thus: growth inhibitors of H69AR lung tumor, primary screen, human, duplicate replicates (AID 580;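 active means viability at or under a set limit in both replicates, limit being median viability minus 3 SD, cut at about 48% in these data, passing the limit was not always enough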;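 further: 100% = mean luminescence of untreated wells and 0% = no signal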). The following applies: H69AR lung tumor cells viability, ATP luminescence, 72 h; at 10 µM; stronger effect = lower value.
Test [6] can be described thus: reversal of MRP1-mediated doxorubicin resistance, pilot screen, H69AR cells, doxorubicin co-treatment (AID 601;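 active means viability loss from added drug above about 55%, and viability with drug at most 40%, in both replicates, limit read from the data, passing the limit was not always enough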). The following applies: CellTiter-Glo, 72 h, at 10 µM; for differential viability (reversal): stronger effect = higher value.
A short description of test [7]: 384-well plate pilot, post-Golgi transport modulator project, inhibition of yeast transport mutant growth (AID 636; in the data active means inhibition above about 31%). The following applies: absorbance 615 nm, about 18 h, stronger effect = higher value.
Test [8] in a line: growth suppression of yeast trafficking mutant, preliminary HTS, modulators of trafficking downstream of Golgi apparatus project, 1536-format plate, OD 615 nm (AID 637; in the data active means inhibition above about 30%). The following applies: yeast transport mutant growth, absorbance 615 nm, 18 h; stronger effect = higher value.
Test [9] can be described thus: OD615 S. cerevisiae growth inhibition, permissive medium, pilot counter-assay, permissive growth control for S. cerevisiae lifespan shortening project (AID 705). The following applies: OD615, 24 h, at 10 µM, stronger effect = higher value.
Test [10] is described as follows: Restrictive medium S. cerevisiae growth inhibition, OD615, pilot screen of yeast lifespan reduction project, restrictive growth control (AID 706;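 active means growth inhibition above a set limit, 3 SD over mean compound inhibition, in both replicates, cut at about 43% in these data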;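 further: modified DeaD lifespan yeast strain shifted to restrictive glucose medium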). The following applies: OD615, 48 h, at 10 µM, stronger effect = higher value.
A short description of test [11]: viability gain of MRP-1-high H69AR cells under doxorubicin, pilot screen, MRP-1 activator project, CellTiter-Glo, duplicate (AID 807;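 active means viability increase at or above a cutoff of the median across tested compounds plus 3 SD, cut at about 8.5% in these data, passing the limit was not always enough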;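 further: compound pretreatment 18-22 h then 72 h combined with doxorubicin; 0% = doxorubicin alone and 100% = vehicle without doxorubicin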). The following applies: H69AR viability with doxorubicin, CellTiter-Glo luminescence; at 10 µM; stronger effect = higher value.
The nature of test [12]: growth suppression of beta-catenin knockout HCT116, pilot screen, human colon tumor cells (AID 823;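 active means cell viability at or below a set limit in both duplicate runs, the limit being the all-compound median minus 4 SD, cut at about 23% in these data, passing the limit was not always enough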;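 further: 0% = wells killed by 20 µM Hyamine and 100% = untreated DMSO cell wells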). Conditions: CellTiter-Glo, 60 h, at 10 µM, stronger effect = lower value.
Test [13] in a line: growth suppression of PTEN-deleted HCT116, pilot screen, cell-based, HCT116 clonal line, CellTiter-Glo (AID 824;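 active means viability at or below 27.92% in each of two runs, the all-compound median minus 4 SD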;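 further: 0% = 20 µM Hyamine control and 100% = vehicle cell control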). Conditions: 60 h, at 10 µM, stronger effect = lower value.
Test [14] in a line: inhibitors of the yeast RAM network, pilot screen, dse1pr::URA3 reporter, 5-FOA selection (AID 869;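 active means inhibition over a set limit, the all-compound mean plus 3 SD, in both replicate runs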;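 further: 0% = DMSO wells with no growth and 100% = 10 µM 1-NA-PP1 with full growth; RAM network block rescues cells from 5-FOA so hits raise OD615 growth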). The following applies: S. cerevisiae dse1pr::URA3 5-FOA growth, OD615, 2 d; at 10 µM; stronger effect = higher value; strain carries analog-sensitive mutant Cbk1 kinase.
Test [15] is described as follows: RAM signaling pathway blockade in yeast – S. cerevisiae, Pdr1DBD-CYC8 efflux-inhibited sensitized strain, primary screen (AID 1298;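 active means RAM network inhibition above 8.4% in each of two replicates, 3 SD over the compound average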;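 further: 0% = DMSO untreated cells without growth and 100% = 10 µM 1-NA-PP1 full growth; higher means more yeast growth rescued from 5-FOA killing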). Conditions: S. cerevisiae cbk1-as DSE1-URA3 strain, 5-FOA growth OD615, 2 d; at 50 µM; stronger effect = higher value.
Where [16] appears, read: H69AR cells + 2 uM doxorubicin, measured here: viability with 2 uM doxorubicin, stronger effect = lower value.
Where [17] appears, read: H69AR cells, compound alone cytotoxicity.

Inconclusive results are not listed. Activity calls are given as the source filed them.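 How the source made its calls, unless noted: active means growth inhibition above 25% in both replicates, a cutoff set 3 SD above the mean; inconclusive means above 25% in only one replicate; inactive means the rest.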

For `COc1ccc(OCC(=O)N2CC3(C)CC2CC(C)(C)C3)cc1` (stereo not given), the viability in [1] is 96%; in [3], 96% (inactive); in test [4], 108% (inactive); in test [5] it was 99.8% (inactive); in test [6] (setting [16]) it was 82.8%; in [6] (setting [17]) it was 99.8%. In addition, the viability in test [12] was 97.9% (inactive); in test [13], 92% (inactive). Further, the Her2 level in [2] is 84% (inactive). In addition, in test [6] (H69AR cells + 2 uM doxorubicin), the differential viability (reversal) was 17% (inactive). For the same compound, the inhibition was -3.2% (inactive) in [7], -2.9% (inactive) in test [8] and 1.06% (inactive) in [14]. Further, the growth inhibition in test [9] is -9.87% (inactive); in [10], -0.89% (inactive). Besides, in [11], the viability increase is 0.69% (inactive). Besides, the RAM network inhibition in test [15] was 1.07% (inactive).
For `CCC(C)NC(=O)c1cn(CC)c2ccc(S(=O)(=O)N(C)C)cc2c1=O` (stereo not given), the viability was 87% in test [1]; 87% (inactive) in test [3]; 85.7% (inactive) in [4]; 78.9% (inactive) in test [5]; 90.6% in [6] (setting [16]); 78.9% in test [6] (setting [17]). For the same compound, the viability in test [12] is 92.4% (inactive); in test [13], 93.4% (inactive). In test [2], the Her2 level is 84% (inactive). Besides, in [6] (H69AR cells + 2 uM doxorubicin), the differential viability (reversal) is -11.6% (inactive). In addition, the values for the inhibition in [7], in test [8] and in test [14] were -4.53% (inactive), -2.33% (inactive) and -0.32% (inactive), respectively. Further, the growth inhibition in test [9] was 2.96% (inactive); in test [10], 14.4% (inactive). Also, the viability increase in test [11] is -2.73% (inactive). The RAM network inhibition in test [15] is 1.7% (inactive).
In the case of `CC(=O)NC(CCS(C)(=O)=O)C(=O)Nc1cccc(C)c1` (stereo not given), the viability in test [1] is 88.5%; in test [3] it was 88.5% (inactive); in test [4] it was 89.3% (inactive); in test [5], 94.1% (inactive); in test [6] (setting [16]), 92.7%; in test [6] (setting [17]), 94.1%. The figures for the viability in test [12] and in [13] were 103% (inactive) and 100% (inactive), respectively. Also, in test [2], the Her2 level was 121% (inactive). Moreover, the differential viability (reversal) in [6] (H69AR cells + 2 uM doxorubicin) is 1.42% (inactive). Moreover, the inhibition in test [7] is 1.87% (inactive); in test [8] it was 1.83% (inactive); in test [14] it was 1.04% (inactive). Further, the growth inhibition is -12.4% (inactive) in [9] and -11.9% (inactive) in [10]. For the same compound, the viability increase in [11] is 0.75% (inactive). For the same compound, the RAM network inhibition in test [15] was 2.51% (inactive).
As for `N#Cc1cnc2sc3ccccc3n2c1=N`, the viability in test [1] is 99%; in [3], 99% (inactive); in test [4] it was 69% (inactive); in [5], 87.7% (inactive); in test [6] (setting [16]) it was 90.5%; in [6] (setting [17]), 87.7%. Also, the figures for the viability in [12] and in [13] were 94.4% (inactive) and 95.9% (inactive), respectively. Moreover, in [2], the Her2 level was 114% (inactive). In addition, in test [6] (H69AR cells + 2 uM doxorubicin), the differential viability (reversal) was -2.73% (inactive). Also, the inhibition in test [7] was -3.07% (inactive); in test [8], 3.06% (inactive); in test [14], -0.405% (inactive). The growth inhibition in test [9] is 0.55% (inactive); in test [10] it was 12.3% (inactive). In addition, the viability increase in test [11] was -1.27% (inactive). For the same compound, the RAM network inhibition in test [15] was 5.97% (inactive).
In the case of `Nc1[nH]nc2nc(N3CCCC3)nc(-c3ccccc3)c12`, the viability in test [1] was 113%; in [3], 113% (inactive); in test [4], 92% (inactive); in test [5], 95.6% (inactive); in [6] (setting [16]), 88.6%; in [6] (setting [17]), 95.6%. Also, the figures for the viability in test [12] and in test [13] were 99% (inactive) and 90.9% (inactive), respectively. Besides, the Her2 level in test [2] was 97.5% (inactive). For the same compound, in test [6] (H69AR cells + 2 uM doxorubicin), the differential viability (reversal) was 7% (inactive). In addition, the results for the inhibition in test [7], in [8] and in test [14] were -6.27% (inactive), 2.1% (inactive) and 0.285% (inactive), respectively. For the same compound, the growth inhibition in test [9] was -6.15% (inactive); in [10] it was -9.01% (inactive). The viability increase in [11] is -4.09% (inactive). Further, in test [15], the RAM network inhibition is -0.16% (inactive).
Consider `Cc1noc(/C=C/N(C)C)c1S(=O)(=O)N1CCCC(C(=O)N2CCc3ccccc32)C1` (stereo not given), for which the viability in test [1] is 104%; in test [3], 104% (inactive); in test [4], 86.3% (inactive); in test [5], 89.2% (inactive); in [6] (setting [16]) it was 94.7%; in [6] (setting [17]) it was 89.2%. In addition, the figures for the viability in test [12] and in [13] were 103% (inactive) and 109% (inactive), respectively. Moreover, in [2], the Her2 level was 99% (inactive). For the same compound, the differential viability (reversal) in [6] (H69AR cells + 2 uM doxorubicin) was -5.5% (inactive). Further, the inhibition is -5.2% (inactive) in test [7], -0.33% (inactive) in test [8] and 1.35% (inactive) in test [14]. Further, the figures for the growth inhibition in test [9] and in test [10] were 5.67% (inactive) and -0.63% (inactive), respectively. For the same compound, the viability increase in test [11] was -0.98% (inactive). The RAM network inhibition in [15] is 4.08% (inactive).
Regarding `Cc1c(C(=O)OCc2ccccc2)[nH]c2c1C(=O)CC(c1ccco1)C2` (stereo not given), the viability is 86.5% in test [1]; 86.5% (inactive) in test [3]; 7.06% (active) in test [4]; 6.48% (active) in test [5]; 8.71% in test [6] (setting [16]); 6.48% in test [6] (setting [17]). Also, the viability in test [12] was 16.3% (active); in test [13], 18.2% (active). Also, in test [2], the Her2 level was 40.5% (active). In addition, the differential viability (reversal) in [6] (H69AR cells + 2 uM doxorubicin) was -2.23% (inactive). The inhibition is 4.87% (inactive) in [7], -0.5% (inactive) in test [8] and 1.69% (inactive) in test [14]. Moreover, the results for the growth inhibition in test [9] and in [10] were -15.1% (inactive) and -7.56% (inactive), respectively. Further, in test [11], the viability increase is -4.85% (inactive). In addition, the RAM network inhibition in test [15] is 1% (inactive).
Regarding `COc1cccc(C2=NOC(C(=O)N3CCc4ccccc4C3)C2)c1` (stereo not given), the viability in [1] was 87%; in [3], 87% (inactive); in [4], 92.2% (inactive); in test [5] it was 92% (inactive); in test [6] (setting [16]), 77.9%; in test [6] (setting [17]) it was 92%. The viability was 104% (inactive) in test [12] and 95.5% (inactive) in [13]. Also, in test [2], the Her2 level was 92.5% (inactive). For the same compound, the differential viability (reversal) in test [6] (H69AR cells + 2 uM doxorubicin) was 14.1% (inactive). The values for the inhibition in [7], in [8] and in test [14] were -1.41% (inactive), -1.83% (inactive) and -0.045% (inactive), respectively. For the same compound, the growth inhibition in test [9] was -9.41% (inactive); in [10], 4.4% (inactive). Moreover, the viability increase in test [11] is -2.18% (inactive). In addition, the RAM network inhibition in test [15] was -2.13% (inactive).
As to `CCOC(=O)CN1CC23C=CC(O2)C(C(=O)Nc2ccc(OCC)cc2)C3C1=O` (stereo not given), the viability in test [1] is 100%; in test [3], 100% (inactive); in test [4], 102% (inactive); in [5], 96.4% (inactive); in test [6] (setting [16]) it was 89.2%; in [6] (setting [17]), 96.4%. The viability in [12] is 112% (inactive); in test [13], 105% (inactive). Besides, the Her2 level in test [2] is 96% (inactive). Also, in test [6] (H69AR cells + 2 uM doxorubicin), the differential viability (reversal) is 7.16% (inactive). Further, the inhibition in test [7] was -4.53% (inactive); in [8], 0.49% (inactive); in test [14], 2.22% (inactive). For the same compound, the growth inhibition in test [9] was 17% (inactive); in test [10], 13.4% (inactive). In addition, the viability increase in test [11] is -0.57% (inactive). Moreover, the RAM network inhibition in [15] was 0.21% (inactive).
`COc1ccccc1NC(=O)CSc1nnc(Cc2cccn2C)n1-c1ccc(F)cc1`: the viability in [1] was 96.5%; in [3], 96.5% (inactive); in test [4] it was 95.4% (inactive); in [5] it was 71.8% (inactive); in [6] (setting [16]) it was 84.9%; in test [6] (setting [17]) it was 71.8%. The results for the viability in test [12] and in test [13] were 86.7% (inactive) and 86.8% (inactive), respectively. Further, the Her2 level in test [2] was 86% (inactive). In [6] (H69AR cells + 2 uM doxorubicin), the differential viability (reversal) was -13.1% (inactive). Further, the inhibition in [7] is -4.8% (inactive); in test [8] it was -2.67% (inactive); in test [14], 2.05% (inactive). The growth inhibition in test [9] is -3.11% (inactive); in test [10] it was 10.8% (inactive). In addition, the viability increase in [11] was -4.45% (inactive). For the same compound, in test [15], the RAM network inhibition was 2.25% (inactive).

The record behind these values is PubChem BioAssay.
